Values joined by “and” are separate entries in the source; they are usually repeats but may differ in a detail not shown here. Identical values can stand only once. Active and inactive are the calls of the source.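 The calls were made as follows: active = inhibition at or above 50% relative to wild type and mutant plate controls; inactive = inhibition below 50%.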
assay: loss of swimming-algae plug formation – whole organism, Chlamydomonas reinhardtii, WT vs cilia-less mutant, absorbance, 96-well, primary screen (AID 463189); details: Chlamydomonas reinhardtii gravitaxis, OD600 absorbance, 2 days; at 10 µM; hits give high values;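 also: 0% = wild type cc124 cells in DMSO and 100% = ciliumless bld1 mutant cells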

Structure (SMILES)	inhibition
CC[C@H](NC(=O)c1c(C)c(-c2ccccc2)nc2ccccc12)c1ccccc1	9.84% (inactive)
Clc1ccc(C(c2ccccc2Cl)C(Cl)Cl)cc1 (stereo not given)	11.1% (inactive)
COc1ccc(CCNC[C@@H](O)c2ccc(O)cc2)cc1OC	-0.226% (inactive)
O=C(O)/C(=C/c1c(C(=O)O)[nH]c2cc(Cl)cc(Cl)c12)c1ccccc1	-3.38% (inactive)
COC(=O)[C@H]1[C@H]2C[C@@H]3c4[nH]c5cc(OC)ccc5c4CCN3C[C@H]2C[C@@H](OC(=O)c2cc(OC)c(OC)c(OC)c2)[C@@H]1OC	-3.87% (inactive)
NCCS(=O)(=O)O	8.8% (inactive)
NC(N)=NC(N)=Nc1cccc(Cl)c1	4.09% (inactive)
CCCCCCC/C=C\CCCCCCCCC(=O)O	9.07% (inactive)
C=CC[C@H](N)C(=O)O	4.13% (inactive)
CC(O)C(O)[C@H]1CNc2nc(N)[nH]c(=O)c2N1 (stereo not given in full)	6.73% (inactive)
NCCCCNS(=O)(=O)c1cccc2c(Cl)cccc12	-1.51% (inactive)
CC(C)(Oc1ccc(C2CC2(Cl)Cl)cc1)C(=O)O (stereo not given)	1.41% (inactive)
O=C(O)c1cc(=O)c2ccc(Cl)cc2[nH]1	4.9% (inactive)
Clc1cccc(Cl)c1NC1=NCCN1	5.28% (inactive)
C/C=C1\C(=O)CC2C3CCC4=CC(=O)CC[C@]4(C)C3CC[C@]12C (stereo not given in full)	0.131% (inactive)
N[C@H](CO)C(=O)O	3.16% (inactive)
Cc1cccc(C#Cc2ccccc2)n1	8.4% (inactive)
O=c1[nH]ccc2c(O)cccc12	3.93% (inactive)
CC[N+](CC)(CC)CCOc1cccc(OCC[N+](CC)(CC)CC)c1OCC[N+](CC)(CC)CC	3.26% (inactive)
[Li+]	-0.162% (inactive)

Structure (SMILES)	inhibition
NCC1OC(O[C@@H]2[C@H](O)C(OC3C(O)C(N)CC(N)C3OC3OC(CO)C(O)C(O)C3N)O[C@@H]2CO)C(N)C(O)C1O (stereo not given in full)	4.9% (inactive)
O=S(=O)(c1cccc2c(Cl)cccc12)N1CCCNCC1	6.11% (inactive)
C=C[C@H]1CN2CCC1C[C@@H]2[C@@H](O)c1ccnc2ccc(OC)cc12 (stereo not given in full)	5.44% (inactive)
CN(C)CC/C=C1\c2ccccc2COc2ccccc21	6.63% (inactive)
CC(C)C1C2CCC(C2)C1N (stereo not given)	3.56% (inactive)
O=C1c2c(O)cc(O)cc2OC(c2ccc(O)c(O)c2)C1O (stereo not given)	-16.9% (inactive)
C[C@H](NC(=O)/C(C#N)=C/c1ccc(O)c(O)c1)c1ccccc1	-0.423% (inactive)
Cc1ccc(=O)n(-c2ccccc2)c1	4.35% (inactive)
NC(=O)c1cccc(N)c1	3.55% (inactive)
NC(N)=NCCCCN=C(N)N	-4.67% (inactive)
CC(=O)NCCc1ccc(O)c(O)c1	5.98% (inactive)
N#C/C(=C\c1ccc(O)c(O)c1)C(=O)NCc1ccccc1	-4.45% (inactive)
CCN(CC)CCCC(C)Nc1c2ccc(Cl)cc2nc2ccc(OC)cc12 (stereo not given)	16.9% (inactive)
CSC(=N)N	7.24% (inactive)
CC(C)NCC(O)c1ccc(O)c(O)c1 (stereo not given)	-5.24% (inactive) and 12.5% (inactive)
CCN(Cc1ccncc1)C(=O)C(CO)c1ccccc1 (stereo not given)	7.61% (inactive)
O=C(O)CCc1nc(-c2ccccc2)c(-c2ccccc2)o1	7.1% (inactive)
O=C1c2ccccc2-c2n[nH]c3cccc1c23	34.8% (inactive)
NC[C@@H]1O[C@H](C23CC4CC(CC(C4)C2)C3)Cc2c1ccc(O)c2O	0.204% (inactive)
COc1cccc(OC)c1OCCNCC1CSc2ccccc2O1 (stereo not given)	10.3% (inactive)

Reference: PubChem BioAssay
